Data taken from PubChem BioAssay.
Where “and” joins values, the source holds several entries; their conditions need not be identical. Equal values may be shown once. Records with an inconclusive call do not appear. Calls of active or inactive are those of the source. Unless noted, no cut-off is given here; in the data, nearly all actives have AC50 up to about 26 µM.

What was measured:
[1] = drug combination growth inhibition, ovarian cancer – cell-based, oncology-focused library, rucaparib conditional, profiling panel (AID 1508598;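 active = normalized viability below 100% at a tested concentration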); conditions: patient-derived ovarian cancer cells, CellTiter-Glo viability, 144 h, stronger effect = lower value
[2] = galactose survival enhancers in mitochondrial complex I cybrids – cell-based, galactose medium, ATP luminescence, primary screen (AID 1645843;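 active = z-score of at least 1.8 in each of two replicates, scored against plate mean and spread of sample wells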;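 note: positive z means more ATP and so rescue of galactose-driven cybrid death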); conditions: complex I mutant cybrid cells, 72 h, stronger effect = higher value
[3] = system: Aerobactin synthetase IucA (Klebsiella pneumoniae); assay: inhibition of K. pneumoniae IucA enzyme – biochemical, Tocris library, absorbance (AID 1345561; call rule not given here;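 note: 100% = enzyme without compound and 0% = no enzyme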); conditions: purified IucA enzyme assay, absorbance (OD) read-out; stronger effect = lower value;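 tested at 8 µM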
[4] = viability loss in pontine glioma line – cell-based, SU-DIPG-XVII, MIPE5.0, CellTiter-Glo, qHTS, dose response (AID 1347060); conditions: CellTiter-Glo ATP luminescence;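 for AC50: cells exposed to compound for 48 hours before viability readout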
[5] = viability loss in pontine glioma line – cell-based, SU-DIPG-XIII, MIPE4.0, CellTiter-Glo, qHTS, dose response (AID 1347061; cut-off not given, nearly all actives have AC50 up to about 37 µM;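 note: cells exposed to compound for 48 hours before readout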); conditions: CellTiter-Glo ATP luminescence
[6] = viability loss in pontine glioma line – cell-based, JHH-DIPG-1, MIPE4.0, CellTiter-Glo, qHTS, dose response (AID 1347062; cut-off not given, nearly all actives have AC50 up to about 27 µM;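 for AC50: cells exposed to compound for two days before readout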); conditions: JHH-DIPG-1 viability, CellTiter-Glo ATP luminescence
[7] = viability loss in pontine glioma line – cell-based, SU-DIPG-XIII, MIPE5.0, CellTiter-Glo, qHTS, dose response (AID 1347064; cut-off not given, nearly all actives have AC50 up to about 23 µM;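 for AC50: cells exposed to compound for 48 hours before the viability read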); conditions: CellTiter-Glo ATP luminescence
[8] = viability loss in pontine glioma line – cell-based, SU-DIPG-XXV, MIPE5.0, CellTiter-Glo, qHTS, dose response (AID 1347065); conditions: CellTiter-Glo ATP luminescence;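 note: cells exposed to compound for 48 hours before ATP readout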
[9] = growth inhibition of DIPG cells – cell-based, MIPE4.0 library, CellTiter-Glo luminescence, qHTS (AID 1347066; cut-off not given, nearly all actives have AC50 up to about 30 µM;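 note: cells exposed to compound for 48 hours before readout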); conditions: SU-DIPG-VI viability, CellTiter-Glo ATP luminescence
[10] = JHH-DIPG-1 glioma cell viability, MIPE5.0 library, CellTiter-Glo luminescence, qHTS (AID 1347067); conditions: JHH-DIPG-1 glioma viability, CellTiter-Glo ATP luminescence;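 note: cells exposed to compound for 48 hours before readout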
[11] = growth inhibition of DIPG cells – cell-based, MIPE5.0 library, qHTS (AID 1347068; cut-off not given, nearly all actives have IC50 up to about 30 µM;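 for IC50: cells exposed to compound for 48 hours before viability readout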); conditions: SU-DIPG-XXV viability
[12] = viability loss with induced miR-34 in A549 – imaging, A549 dox-inducible miR-34, nuclei and caspase counts, primary screen (AID 1347080;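 active = compounds whose cell count with miR-34 switched on is under 0.7 times the count with it off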); conditions: A549 miR-34 inducible, Hoechst nuclei count, 48 h
[13] = compounds altering HSF1 focus formation in cells – imaging, Selleck Cancer Library (AID 1347162; in the data active = plate-normalised HSF1 focus index below about 0.46); conditions: human cells, HSF1 nuclear foci imaging, at 10 µM; SSMD: measured here: HSF1 foci SSMD mean; cell count: measured here: cell number; plate-normalised HSF1 focus index: stronger effect = lower value
[14] = P. berghei load reduction in hepatocytes – cell-based, HepG2, luciferase luminescence, HepG2 viability, primary screen (AID 624349; in the data active = parasite load remaining mostly below about 12%, no sharp cut-off; inactive = mostly above about 10%;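 note: 100% = mean of DMSO negative control wells on the same plate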); conditions: P. berghei liver stage in HepG2, luciferase luminescence, concentration not given here; parasite load remaining: stronger effect = lower value; viability: measured here: HepG2 viability without parasites
[15] = MELAS cybrid and Rieske KO viability enhancers – cell-based, MELAS cybrids, Rieske KO mouse fibroblasts, CellTiter-Glo, primary screen (AID 1508586;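 active = mean z-score across replicates of 1.96 or higher in either the MELAS or the Rieske mutant cell line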;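 note: z relative to plate mean and SD of compound and empty wells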); conditions: low glucose
[16] = viability loss in pontine glioma line – cell-based, SU-DIPG-IV, MIPE4.0, CellTiter-Glo, qHTS, dose response (AID 1347063; cut-off not given, nearly all actives have AC50 up to about 30 µM;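 note: compound exposure lasted 48 hours before the viability readout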); conditions: CellTiter-Glo ATP luminescence
[17] = stronger effect = lower value, cell number ratio, induced over uninduced
[18] = measured here: relative caspase fold change +Dox/-Dox
[19] = measured here: total cells with miR-34 induction, stronger effect = lower value
[20] = measured here: total cells without miR-34 induction
[21] = MELAS cybrid survival, CellTiter-Glo 48 h, stronger effect = higher value
[22] = Rieske KO mouse fibroblast survival, CellTiter-Glo 72 h

Structure (SMILES): O=c1[nH]c(-c2ccc(C(F)(F)F)cc2)nc2c1CSCC2
- viability ([1]; at 0.0781 µM, OCI-C5x cells, with rucaparib 10 µM, 100% = cells with rucaparib alone): 110% (inactive)
- viability ([1]; at 0.0781 µM, OCI-C5x cells, without rucaparib): 104% (inactive)
- viability ([1]; at 0.0781 µM, OCI-P5x cells, with rucaparib 20 µM, 100% = cells with rucaparib alone): 106% (inactive)
- viability ([1]; at 0.0781 µM, OCI-P5x cells, without rucaparib): 105% (inactive)
- viability ([1]; at 0.313 µM, OCI-C5x cells, with rucaparib 10 µM, 100% = cells with rucaparib alone): 107% (inactive)
- viability ([1]; at 0.313 µM, OCI-C5x cells, without rucaparib): 102% (inactive)
- viability ([1]; at 0.313 µM, OCI-P5x cells, with rucaparib 20 µM, 100% = cells with rucaparib alone): 105% (inactive)
- viability ([1]; at 0.313 µM, OCI-P5x cells, without rucaparib): 94.6% (active)
- viability ([1]; at 1.25 µM, OCI-C5x cells, with rucaparib 10 µM, 100% = cells with rucaparib alone): 107% (inactive)
- viability ([1]; at 1.25 µM, OCI-C5x cells, without rucaparib): 99.4% (active)
- viability ([1]; at 1.25 µM, OCI-P5x cells, with rucaparib 20 µM, 100% = cells with rucaparib alone): 113% (inactive)
- viability ([1]; at 1.25 µM, OCI-P5x cells, without rucaparib): 103% (inactive)
- viability ([1]; at 5 µM, OCI-C5x cells, with rucaparib 10 µM, 100% = cells with rucaparib alone): 115% (inactive)
- viability ([1]; at 5 µM, OCI-C5x cells, without rucaparib): 112% (inactive)
- viability ([1]; at 5 µM, OCI-P5x cells, with rucaparib 20 µM, 100% = cells with rucaparib alone): 105% (inactive)
- viability ([1]; at 5 µM, OCI-P5x cells, without rucaparib): 99% (active)
- z-score [2]: 0.565 (inactive)

Structure (SMILES): O=c1[nH]nc(Sc2ncc([N+](=O)[O-])s2)n1-c1ccc2c(c1)OCCO2
- remaining activity [3]: 125% (inactive)
- AC50 [4]: 3.72 µM (active)
- AC50 [5]: 5.9 µM (active)
- AC50 [6]: 5.26 µM (active)
- AC50 [7]: 3.72 µM (active)
- AC50 [8]: 2.35 µM (active)
- AC50 [9]: 2.64 µM (active)
- AC50 [10]: 2.95 µM (active)
- IC50 [11]: 23.5 µM (active)
- fold change [12, 17]: 1.25 (inactive)
- fold change [12, 18]: 0.969
- cell count [12, 19]: 2070
- cell count [12, 20]: 1660
- SSMD [13]: -8.15
- cell count [13]: 5980
- plate-normalised HSF1 focus index [13]: 0.592 (inactive)
- z-score [2]: -0.705 (inactive)

Structure (SMILES): CN1C(=O)C(Cc2c[nH]c3ccccc23)NC1=S (stereo not given)
- parasite load remaining [14]: 48.6% (inactive)
- viability [14]: 96.5%
- remaining activity [3]: 89.8% (inactive)
- outcome [4]: inactive
- outcome [5]: inactive
- outcome [6]: inactive
- outcome [7]: inactive
- outcome [8]: inactive
- outcome [9]: inactive
- outcome [10]: inactive
- outcome [11]: inactive
- fold change [12, 17]: 0.887 (inactive) and 0.965 (inactive)
- fold change [12, 18]: 0.523 and 1.02
- cell count [12, 19]: 7790 and 8210
- cell count [12, 20]: 8780 and 8510
- SSMD [13]: 1.64
- cell count [13]: 7350
- plate-normalised HSF1 focus index [13]: 1.1 (inactive)
- z-score [15, 21]: -0.333 (inactive)
- z-score [15, 22]: 0.34
- z-score [2]: 0.03 (inactive)

Structure (SMILES): O=C(O)c1ccc2cc(-c3ccc(O)c(C45CC6CC(CC(C6)C4)C5)c3)ccc2c1
- remaining activity [3]: 120% (inactive)
- AC50 [4]: 0.59 µM (active)
- AC50 [6]: 5.26 µM (active)
- AC50 [16]: 0.332 µM (active)
- AC50 [8]: 3.32 µM (active)
- AC50 [10]: 3.72 µM (active)
- fold change [12, 17]: 1.3 (inactive)
- fold change [12, 18]: 0.838
- cell count [12, 19]: 1990
- cell count [12, 20]: 1530
- SSMD [13]: 1.71
- cell count [13]: 6920
- plate-normalised HSF1 focus index [13]: 1.1 (inactive)
- z-score [2]: -0.83 (inactive)

Structure (SMILES): CC[C@H](NC(C)C)[C@H](O)c1ccc(O)c2[nH]c(=O)ccc12
- parasite load remaining [14]: 42.5% (inactive)
- viability [14]: 102%
- remaining activity [3]: 95.2% (inactive)
- outcome [4]: inactive
- outcome [5]: inactive
- outcome [6]: inactive
- outcome [16]: inactive
- outcome [8]: inactive
- outcome [9]: inactive
- outcome [10]: inactive
- fold change [12, 17]: 0.929 (inactive) and 0.941 (inactive)
- fold change [12, 18]: 0.691 and 1.28
- cell count [12, 19]: 8730 and 10200
- cell count [12, 20]: 9400 and 10800
- z-score [15, 21]: -0.163 (inactive)
- z-score [15, 22]: -0.0411
- z-score [2]: 0.095 (inactive) and 0.72 (inactive)

Structure (SMILES): CCOC(=O)C1=C(N)Oc2ccc(Br)cc2C1C(C#N)C(=O)OCC (stereo not given)
- remaining activity [3]: 92.3% (inactive)
- AC50 [4]: 26.3 µM (active)
- outcome [5]: inactive
- AC50 [6]: 23.5 µM (active)
- AC50 [8]: 23.5 µM (active)
- AC50 [9]: 20.9 µM (active)
- outcome [11]: inactive
- fold change [12, 17]: 1.02 (inactive)
- fold change [12, 18]: 1.4
- cell count [12, 19]: 6950
- cell count [12, 20]: 6840
- z-score [2]: -0.87 (inactive)

Structure (SMILES): COC1CCC(C(=O)c2ccc3nc4c(cc3c2)CCCO4)CC1 (stereo not given)
- remaining activity [3]: 99.8% (inactive)
- outcome [4]: inactive
- AC50 [6]: 20.9 µM (active)
- AC50 [16]: 9.35 µM (active)
- outcome [7]: inactive
- outcome [8]: inactive
- outcome [11]: inactive
- fold change [12, 17]: 0.932 (inactive)
- fold change [12, 18]: 1.27
- cell count [12, 19]: 8170
- cell count [12, 20]: 8760
- z-score [2]: 0.32 (inactive)

Structure (SMILES): CCOc1cc(C(=O)Nc2ccc(Cl)c(-c3nc4ccccc4[nH]3)c2)cc(OCC)c1OCC
- remaining activity [3]: 119% (inactive)
- outcome [4]: inactive
- AC50 [5]: 10.5 µM (active)
- outcome [9]: inactive
- outcome [11]: inactive
- fold change [12, 17]: 0.991 (inactive)
- fold change [12, 18]: 0.843
- cell count [12, 19]: 5960
- cell count [12, 20]: 6020
- SSMD [13]: 4.38
- cell count [13]: 6790
- plate-normalised HSF1 focus index [13]: 1.26 (inactive)
- z-score [2]: 0.375 (inactive)

Structure (SMILES): Cc1cc(I)ccc1Nc1c(C(=O)NOCC2CC2)cc(F)c(F)c1F
- parasite load remaining [14]: 55.5% (inactive)
- viability [14]: 67.8%
- remaining activity [3]: 104% (inactive)
- AC50 [4]: 5.9 µM (active)
- AC50 [7]: 6.61 µM (active)
- AC50 [8]: 9.34 µM (active)
- AC50 [10]: 4.17 µM (active)
- IC50 [11]: 10.5 µM (active)
- fold change [12, 17]: 1.12 (inactive)
- fold change [12, 18]: 1.32
- cell count [12, 19]: 1290
- cell count [12, 20]: 1150
- z-score [2]: -0.65 (inactive)

Structure (SMILES): Cc1ccc(/C=N/NC(=O)c2ccccc2Oc2ccccc2)o1
- remaining activity [3]: 79% (inactive)
- outcome [4]: inactive
- outcome [6]: inactive
- outcome [8]: inactive
- outcome [9]: inactive
- outcome [10]: inactive
- outcome [11]: inactive
- fold change [12, 17]: 0.862 (inactive)
- fold change [12, 18]: 1.34
- cell count [12, 19]: 7340
- cell count [12, 20]: 8520
- z-score [2]: -0.2 (inactive)

Structure (SMILES): CCOC(=O)C1=C(C)NC(=S)NC1c1cccc(O)c1 (stereo not given)
- remaining activity [3]: 109% (inactive)
- outcome [4]: inactive
- outcome [5]: inactive
- outcome [7]: inactive
- outcome [9]: inactive
- outcome [10]: inactive
- outcome [11]: inactive
- fold change [12, 17]: 0.947 (inactive) and 1.05 (inactive)
- fold change [12, 18]: 1 and 0.625
- cell count [12, 19]: 2900 and 8090
- cell count [12, 20]: 3060 and 7690
- z-score [2]: 0.085 (inactive)
